Results on 40 compounds are retold here after PubChem BioAssay (Tox21).

Unmarked numbers belong to inactive results. Calls of active or inactive are those of the source. Calls come from the whole dose curve; as a rule, active = well fitted curve in the direction sought with a large enough effect in the repeat runs; inconclusive = weak or mixed curves; inactive = flat fitted curve, though single readings scatter.
% is set by controls: 0 for no effect and ±100 for the full control effect.

The test is described as follows: qHTS assay to test for compound auto fluorescence at 460 nm (blue) in HepG2 cells (AID 720687). To be noted: autofluorescence 405/460 nm, 1 h; series mostly up to 91.3 µM. An excerpt:
U.S. Tox21 Program National Center for Advancing Translational Sciences [NCATS] NIH Chemical Genomics Center [NCGC] U.S. Environmental Protection Agency [EPA] National Institutes of Environmental Health Sciences [NIEHS] National Toxicology Program [NTP] U.S. Food and Drug Administration [FDA] Tox21 Assay Overview: Compound auto fluorescence often interferes with screening of the compound library against various biological targets and signaling pathways. Some of these compounds may have fluorophoric properties. Such properties may interfere with the assay outputs resulting in false positives and/or negatives. To decrease such complications and ensure the compound activities are relevant in terms of biological response, the Tox21 10K compound library was screened for auto fluorescence. From the fluorophores used as reporter signals in our screening assays, the auto fluorescence equivalencies of compounds against three fluorophores have been evaluated: Triamterene, Fluorescein and Rose Bengal sodium for blue, green and red fluorescence, respectively. The fluorescence intensities were measured using Excitation/Emission wavelengths at 405/460nm, 485/535nm and 540/590nm for blue, green and red labels, respectively. This assay includes the blue fluorescence data.
Tox21 Assay Protocol Summary: 2,000 HepG2 cells in 5 uL of culture medium (MEM containing 10% FBS) per well were dispensed into black wall/clear bottom 1536-well plates using a Multidrop Combi Dispenser (ThermoFisher Scientific, Waltham, MA). The assay plates were incubated overnight at 37 C to allow cell attachment to the well bottom, followed by the transfer of 23 nL compound or DMSO vehicle by a pintool work station (Kalypsys , San Diego, CA). After the assay plates were incubated for 1 hr at 37 C and 5% CO2, fluorescence intensities in the assay plates were measured by an Envision (PerkinElmer, Shelton, CT) plate reader using three labels for measuring blue, green and red fluorescence at […] 460, 535 and 590 nm respectively.
For orientation: In qHTS, concentration-response curves come from the screen itself.
In the case of `CCOC(=O)C(Br)c1ccccc1` (stereo not given), the call was inactive. On to `COc1cc(C)ccc1C(C)C`, for which the result was inactive. With `CC(=O)OC1C2(C)CCC(C2)C1(C)C` (stereo not given), the call was inactive. As for `CCCCC(CC)COC(=O)COc1cc(Cl)c(Cl)cc1Cl` (stereo not given), the outcome was inactive. Take `CCCCNc1ccc(C(=O)OCCN(CC)CC)cc1`: the result was inactive. In the case of `C=CCCCCCCCCO`, the compound was called inactive. In the case of `Cc1ncc(CO)c(CN)c1O`, the compound was classed as inactive. Turning to `Nc1cccc(S(=O)(=O)O)c1`, the result was inactive. Turning to `O=C(O)[C@@H](O)[C@H](O)[C@H](O)[C@@H](O)C(=O)O`, the outcome was inactive. For `CN1CCN(c2c(F)cc3c(=O)c(C(=O)O)cn(CCF)c3c2F)CC1`, the compound was called inactive. With `Cc1cc(NS(=O)(=O)c2ccc(N)cc2)nc(C)n1`, the outcome was inactive.

Take `N#Cc1ccc(C(c2ccc(C#N)cc2)n2cncn2)cc1`: the compound was classed as inactive. Consider `Cc1c[nH]c(=S)[nH]c1=O`, for which the outcome was inactive. On the same count and under the same terms, the result for `Cc1ccc(C(C)C)cc1O` reads “inactive”; that for `CC1=CC(=O)CC(C)(C)C1=O`, “inactive”. The same measure, in the same setting: under `FC(F)(F)C(Cl)(Cl)Cl` stands “inactive”; under `CN(C)CCOc1ccccc1Cc1ccccc1`, “inactive”; under `O=C1Nc2ccc([N+](=O)[O-])cc2C1=O`, “inactive”. Same read-out and setting: under `O=C(O)c1cccc(Cl)c1Cl` stands “inactive”; under `CC1(C)S[C@@H]2[C@H](NC(=O)C(C(=O)O)c3ccccc3)C(=O)N2[C@H]1C(=O)O` (stereo not given in full), “inactive”. In the case of `FC(F)(F)C(F)(F)C(F)(F)C(F)(F)C(F)(F)C(F)(F)C(F)(F)C(F)(F)Br`, the call was inactive. In the case of `O=C1C=CC(=O)O1`, the compound was classed as inactive. As to `Cc1ccc(C=O)s1`, the outcome was inactive. Turning to `CCC(=O)c1ccc2c(c1)N(CCCN(C)C)c1ccccc1S2`, the compound was called inactive.

Turning to `CCCCNCCCC`, the result was inactive. On to `CCCCCCCCOC(=O)CCCCCCCCC(=O)OCCCCCCCC`, for which the outcome was inactive. Consider `CN1CCN(C2=Nc3cc(F)ccc3Cc3ccccc32)CC1`, for which the outcome was inactive. For `CC1(C)C(=O)N(Cl)C(=O)N1Br`, the compound was classed as inactive. On to `C[C@@H]1CN(c2c(F)c(N)c3c(=O)c(C(=O)O)cn(C4CC4)c3c2F)C[C@H](C)N1`, for which the outcome was inactive. For `COc1cc(N)c(Cl)cc1C(=O)NC1CCN(Cc2ccccc2)CC1`, the fluorescence, % of fluorescent control is 0.034% [at 18.6 µM]. For `COc1ccccc1N1CCN(CCCNc2cc(=O)n(C)c(=O)n2C)CC1`, the compound was classed as inactive. Take `O=C(O)[C@@H]1CSCN1`: the outcome was inactive. As for `Cc1c(N)cccc1N`, the call was inactive. As to `O=C1CCCCCCCCCCC(=O)OCCO1`, the compound was called inactive. The same measure, in the same setting: under `O=c1[nH]c(=O)n([C@H]2C[C@H](O)[C@@H](CO)O2)cc1C(F)(F)F` stands “inactive”. Same read-out and setting: under `Oc1ccccc1F` stands “inactive”. As to `CCC(=O)O[C@]1(C(=O)SCF)[C@H](C)C[C@H]2[C@@H]3C[C@H](F)C4=CC(=O)C=C[C@]4(C)[C@@]3(F)[C@@H](O)C[C@@]21C`, the fluorescence, % of fluorescent control is -0.137% [at 18.6 µM]. For the compound `CCNCCO`, the compound was classed as inactive. As for `O=C(C(Cl)Cl)N1CCOC12CCCCC2`, the call was inactive. Turning to `NS(=O)(=O)c1cc(-c2nn[nH]n2)c(NCc2cccs2)cc1Cl`, the call was inactive.
